Source: PubChem BioAssay
This is a sample that favours compounds with a hit; in the whole collection about 2.7% have one here.
CF NFkB inh – inhibitors of PAF-induced NF-kB signaling, primary screen, cell-based, GFP fluorescence, uHTS. actives 0.86% (n = 360,000). AID 588850, 2011. inhibition, % at 5 µM. KKLEB NF-kB-GFP reporter, GFP fluorescence overnight;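 active = at least 50% inhibition at 5 µM, scaled per plate between neutral and stimulator controls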;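 note: PAF is a Pseudomonas aeruginosa culture filtrate used as stimulus; plate controls were PAF-stimulated DMSO wells for no effect and unstimulated DMSO wells for full effect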
Peg3 promoter – Peg3 promoter-driven luciferase inhibitors, primary screen, cell-based, HeLa, luciferase luminescence; HeLa PEG-Prom luciferase reporter, overnight; inhibition, % at 20 µM; actives 1.7% (n = 360,000); AID 588405, 2011;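 active = inhibition of at least 50% at 20 µM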
MITF TRPM1 inh – inhibitors of MITF-dependent TRPM1 promoter reporter, primary screen, cell-based, SK-MEL-5, single point, luciferase. SK-MEL-5 TRPM1 promoter luciferase, 24 h. inhibition, % at 12.5 µM. actives 0.83% (n = 330,000);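 active = mean inhibition across replicates of 60% or more, whatever share of single replicates reaches that level; inconclusive = some that reach 60%, reason not given; inactive = mean inhibition across replicates below 60%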
Shn3 3UTR inh – reduction of Shn3 3'UTR firefly luciferase signal, primary screen, Schnurri-3 inhibitor project, cell-based, Clone20 osteoblasts, set 2 | Clone20 osteoblast Shn3 3'UTR firefly luciferase, 24 h | inhibition, % at 12.5 µM | actives 0.52% (n = 360,000);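 active = mean inhibition of at least 75% with every replicate also reaching 75%; inconclusive = mean inhibition at least 75% but some replicate below; inactive = mean inhibition below 75%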;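 note: 0% = median of neutral control wells and 100% = pilot-screen positive control compound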
KKLEB tox – cytotoxicity in KKLEB CF airway cells, primary screen, cytotoxicity control for CF NF-kB inhibitor project, cell-based, uHTS, fluorescence assay plates | KKLEB CF airway cells viability, ATPlite luminescence, overnight; hits give low values; cells stimulated with P. aeruginosa culture filtrate | activity change (cytotoxicity), % at 5 µM | actives 0.36% (n = 360,000) | AID 602141, 2011;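 active = corrected activity change at or below -50% at 5 µM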
HIF-2a inh – HIF-2a reporter inhibitors, primary screen, luminescence, 786-0 RCC cells | 786-0 RCC cells HIF-2a reporter, luciferase luminescence, overnight | inhibition, % at 18.8 µM | actives 0.72% (n = 360,000) | AID 624352, 2012;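 active = inhibition of the luminescence signal of 40% or more relative to plate controls, in a single-dose primary screen at 18.75 µM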
An asterisk follows results filed as active; ? = inconclusive; / = no result shown; ! = a repeat was not active.

SMILES | CF NFkB inh | Peg3 promoter | MITF TRPM1 inh | Shn3 3UTR inh | KKLEB tox | HIF-2a inh
CCCCNc1c(-c2cccc(-c3ccc(OC)cc3)c2)nc2cc(C)ccn12 | 20 | 89* | 6 | 87* | -13 | -81
CCCN(CCC)C1=CC(=[N+]2CCCC2)CC(C)(C)C1 | 10 | -4 | 73* | 72 | 3 | 10
O=C1C=C(N2CCOCC2)c2ccccc2C1=O | 85* | 101* | 85* | 97* | -76* | 37
CCn1nnc(NC(=O)c2ccc([N+](=O)[O-])o2)n1 | 68* | 25 | 42 | -28 | 0 | -29
N#Cc1ccc(C#Cc2ccc3oc4ccccc4c(=O)c3c2)cc1 | 4 | -2 | -1 | -5 | -30 | -20
CC(C)COC(=O)N1CCCCC1c1cc(C(=O)Nc2ccccc2)no1 (configuration not stated) | 9 | -8 | / | 14 | -9 | -30
O=c1c2ccccc2sn1-c1cccc(Cl)c1 | 60* | -42 | / | -15 | -2 | -188
C[C@@H]1CN([C@H](C)CO)C(=O)c2c(c3ccccc3n2C)-c2ccccc2CO[C@H]1CN(C)Cc1ccccc1 | 22 | 1 | / | -2 | -13 | -27
Cc1ccc(S(=O)(=O)N(C(=O)c2ccncc2)c2ccc(OC(=O)c3ccncc3)cc2)cc1 | 21 | 17 | 16 | -1 | -6 | 20
NC(=O)c1ccc(-c2noc(-c3cccc(Cl)c3)n2)cc1 | -5 | -299 | -126 | -63 | -6 | -187
CC(C)NC(=O)c1ccc2sc([C@H]3C[C@H](O)[C@@H](CO)O3)nc2c1 | 1 | -4 | / | -10 | 0 | 3
CS(=O)(=O)Nc1cccc(NC(=O)c2cccc3c(-c4cccnc4)coc23)c1 | -14 | 44 | / | -13 | -7 | -18
O=C(Nc1cccc(NC(=O)c2ccc([N+](=O)[O-])o2)c1)c1ccco1 | 43 | 57* | 64* | 8 | -8 | -13
O=C(O)c1ccccc1C(=O)Nc1ccc(Oc2cccc3ccccc23)cc1 | 7 | 20 | 73* | 6 | 20 | 78*
CCc1ccc2c(c1)C1(NN=C(c3ccc(C)cc3)S1)C(=O)N2 (configuration not stated) | 2 | 48 | -1 | -5 | -12 | 89*
O=C(C(=O)c1cc(Br)ccc1O)c1cc(Br)ccc1O | 60* | 21 | 13 | 13 | -28 | -35
C[C@@H]1CCCCO[C@@H](CN(C)C(=O)CCCN(C)C)[C@@H](C)CN([C@H](C)CO)C(=O)c2cc(NC(=O)CCC(F)(F)F)ccc2O1 | 6 | 11 | / | 0 | 4 | -7
COc1ccc(C(=O)Nc2ccc3ccccc3n2)c(OC)c1OC | 14 | -33 | 7 | -12 | -52* | -38
Cc1cccc(NC(c2ccc(O)cc2)c2ccc3ccc(C)nc3c2O)n1 (configuration not stated) | 46 | 42 | 6 | 18 | -14 | 55*
Cc1cc2c(cn1)C(CCC#N)(CCC#N)c1ccccc1-2 | 0 | 0 | -3 | 8 | -5 | 11
COc1cccc(O)c1CN1CCC(C(=O)Nc2ccc(Oc3cccnc3)cc2)CC1 | 6 | 22 | 18 | 29 | -10 | 21
Cc1c(C#N)c(NC(=O)CCl)n(Cc2ccccc2)c1C | 17 | 53* | 81* | 95* | -16 | 20
Cc1cc(NC(=O)c2cccc(C)c2[N+](=O)[O-])no1 | -5 | -2 | -16 | -15 | 3 | -15
CN1CCCC(CC2c3ccccc3Sc3ccccc32)C1 (configuration not stated) | 28 | 60* | -8 | 0 | 26 | -8
COC(=O)c1c(NC(=O)C(Cl)Cl)sc2c1C(C(=O)OC)CC2 (configuration not stated) | -6 | 81* | ? | -7 | 1 | 19
SMILES | CF NFkB inh | Peg3 promoter | MITF TRPM1 inh | Shn3 3UTR inh | KKLEB tox | HIF-2a inh
CC(C(=O)N(C)C1CCCCC1)N1CCC(C(N)=O)CC1 (configuration not stated) | 4 | 0 | -4 | 3 | -3 | 8
COc1ccc(/C=N/NC(=O)c2ccc(NS(=O)(=O)c3cccs3)cc2)cc1 | -48 | 104* | -15 | -7 | -8 | -34
COC(=O)c1cc(=O)n(Cc2ccc3c(c2)OCO3)c(=Nc2ccc(F)cc2)s1 | 28 | 51* | 7 | -5 | -8 | 0
C#CCOCCOCCOCCNc1nc(N2CCN(C(=O)CCCCCCCCCCNC(=O)[C@H](CCCCN)n3cc(C[C@@H](C)CC)nn3)CC2)nc(N2CCN(C(=O)CCCCCCCCCCNC(=O)[C@@H]([C@H](C)O)n3cc(C)nn3)CC2)n1 | 26 | 98* | 94* | 96* | -49 | 63*
COc1ccc([C@H]2N[C@]3(CCCN(Cc4cccn4C)C3=O)[C@H]3C(=O)N(Cc4ccccc4)C(=O)[C@@H]23)cc1 | 0 | 0 | / | 8 | -3 | 3
C[C@]1(CC/C(=C/CO)CO)[C@H](C=O)CC[C@@]23COC(=O)C2=CCC[C@@H]31 | -19 | -2 | / | -3 | -8 | 18
CCOC(=O)N1c2ccccc2Sc2ccccc21 | 16 | 15 | 8 | 13 | 0 | 28
CC[C@]12c3[nH]c4ccc(Cl)cc4c3CCN1C(=O)[C@@H](CC(=O)NCC13CC4CC(CC(C4)C1)C3)C[C@@H]2C(=O)N1CCN(C(=O)C2CC2)CC1 | 13 | 56* | 27 | 66 | -2 | -65
CC(CCc1ccccc1)NC(=O)COC(=O)c1ccc([N+](=O)[O-])cc1 (configuration not stated) | -21 | -7 | -1 | 5 | 0 | 16
COc1cc2c(cc1NC(=O)Cc1ccc(C)cc1)oc1ccccc12 | 4 | -227 | -47 | -65 | -11 | -305
CCCSc1nnc(CSc2nc3ccccc3s2)n1-c1ccccc1 | 9 | 30 | 14 | 87* | -5 | 10
CC(C)N1CCC1(C)C(=O)Nc1ccc2cn[nH]c2c1 (configuration not stated) | 6 | 2 | / | 6 | -6 | 13
CC(=O)N/N=C(\N)c1nonc1N | 7 | -12 | / | -37 | 0 | -29
C=CCNc1nc2ccccc2nc1NS(=O)(=O)c1ccc(Cl)cc1 | 5 | 27 | 4 | -5 | 0 | 18
CC1CCN(CCCNC(=O)c2cc3c(s2)-c2ccccc2OC3)CC1 | 8 | 62* | 45 | -15 | -1 | 8
COC(=O)c1ccc(COc2cccc3c2OC(C)(C)C3)cc1 | 12 | -14 | 0 | 17 | -6 | -2
Cc1ccc(NC(=O)c2ncn(CCCNCc3ccccn3)n2)cc1C | -4 | 0 | 1 | -17 | 7 | -11
